Source: ChEMBL document CHEMBL1157539, “Thousands of chemical starting points for antimalarial lead identification” (Nature, 2010)

Tests used:
Assay type in all cases: functional
Plasmodium falciparum [1] = test: GSK_TCMDC: Inhibition of Plasmodium falciparum 3D7 in whole red blood cells, using parasite LDH activity as an index of growth. Test compounds present at 2uM
Plasmodium falciparum [2] = test: GSK_TCMDC: Inhibition of Plasmodium falciparum Dd2 in whole red blood cells, using parasite LDH activity as an index of growth. Test compounds present at 2uM
HepG2 = test: GSK_TCMDC: Percent inhibition of human HepG2 cell line. Test compounds present at 10uM.

| Compound | Inhibition (Plasmodium falciparum [1]) | Inhibition (Plasmodium falciparum [2]) | Inhibition (HepG2) |
| --- | --- | --- | --- |
| Cc1ccc(Nc2nccc(NCC(O)c3cccc(F)c3)n2)cc1 (stereo not given) | 95% | 26% | 24% |
| CCn1c2ccccc2c2cc(C=NN=c3cc(C)[nH]c4ccccc34)ccc21 | 100% | 97% | 19% |
| FC(F)(F)c1ccc2[nH]c(-c3ccc(-c4cccc(CN5CCN(c6ccncc6)CC5)c4)cc3)nc2c1.O=C(O)C(F)(F)F | 100% | 99% | 82% |
| CC(C)OCCCNC(=O)c1nc(-c2cccc(C(F)(F)F)c2)sc1C(C)C | 94% | 34% | 0% |
| Cc1cccc(C(=O)Nc2ccnc(N(C)CCCN(C)Cc3cccc(C#N)c3)c2)c1.O=C(O)C(F)(F)F | 92% | 12% | 1% |
| Fc1ccc2[nH]c(-c3ccc(-c4cccc(CN5CCN(c6ccncc6)CC5)c4)cc3)nc2c1.O=C(O)C(F)(F)F | 100% | 100% | 66% |
| COc1ccc2c(c1)Nc1ccc(Cl)cc1C2N.O=S(=O)(O)O (stereo not given) | 100% | 99% | 16% |
| CN(CCCCNC(=O)/C=C/c1ccccc1)C1CC2(CCN(C(=O)OC(C)(C)C)CC2)c2ccccc21 (stereo not given) | 87% | 51% | 11% |
| Cn1c(NC(=O)CCCCCNC(=O)c2ccc(O)c(-c3ccc(Cl)c(Cl)c3)c2)nc2ccccc21 | 100% | 55% | 0% |
| Cl.O=c1cc(NCCCNCc2csc(Br)c2Sc2ccc(Cl)cc2)[nH]c2ccccc12 | 95% | 83% | 5% |
| Br.CCC(ON1C(N)=NC(N)=NC1(C)C)c1ccc(Cl)cc1 (stereo not given) | 91% | 90% | 68% |
| CCCCCCCOc1ccc(NC(=O)Nc2ccc(Cn3ncc(N4CCCNCC4)c(Cl)c3=O)cc2)cc1.O=C(O)C(F)(F)F | 87% | 28% | 60% |
| CN1CCC(C(=O)Nc2cccc(-c3ccc(-c4nc5cc(F)ccc5[nH]4)cc3)c2)CC1 | 100% | 51% | 12% |
| COc1ccc(NC(=O)c2cccc(Br)c2)cc1N1CCN(CCCCCCCN2CCN(c3cc(NC(=O)c4cccc(Br)c4)ccc3OC)CC2)CC1.Cl | 99% | 93% | 97% |
| Nc1nc(N)c2c(ccc3c2ncn3Cc2ccccc2)n1 | 96% | 96% | 71% |
| CC(=O)c1ccccc1OCCSc1nnc(Cc2cccs2)n1C1CCCCC1 | 87% | 1% | 19% |
| CN1CCN(CCCN(Cc2cccc(-c3ccc(CNCCc4ccccc4)cc3)c2)C(=O)c2cccs2)CC1.O=C(O)C(F)(F)F | 100% | 97% | 86% |
| O=C(O)C(F)(F)F.c1cc(-c2ccc(CN3CCCCC3)cc2)cc(-c2nc3ccccc3[nH]2)c1 | 100% | 79% | 39% |
| CCCCN(CCCC)CCCCNc1c2ccc(Cl)cc2nc2ccc(OC)cc12.Cl | 100% | 96% | 68% |
| O=C(NOCCOc1ccccc1)c1ccccc1 | 98% | 0% | 0% |

| Compound | Inhibition (Plasmodium falciparum [1]) | Inhibition (Plasmodium falciparum [2]) | Inhibition (HepG2) |
| --- | --- | --- | --- |
| CC[C@H](C)CNC(=O)c1cccc(-c2cccc(CN3CCC(N4CCCC4)CC3)c2)n1.O=C(O)C(F)(F)F | 100% | 86% | 9% |
| CC(C)(C)c1ccccc1OC(=O)c1ccccc1 | 95% | 2% | 0% |
| COc1ccc(CCN(C)CCOc2ccc(NC(=O)c3ccc([N+](=O)[O-])c4c(=O)c5ccccc5[nH]c34)cc2)cc1OC | 91% | 25% | 38% |
| CCCN(CCC)CCCNc1ccc(C(=O)Nc2ccc(C(C)C)cc2)cc1[N+](=O)[O-] | 98% | 38% | 17% |
| CCCc1cc(Cc2cnc(N)nc2N)cc(CCC)c1OCCCCC(=O)OC | 94% | 0% | 0% |
| CC1CCN(CC[C@H]2CCCN2S(=O)(=O)c2cccc(NC(=O)c3ccc(-c4ccccc4)cc3)c2)CC1 | 87% | 36% | 38% |
| CSc1ccccc1NC(=S)NC1CCN(CCCCCNC(=O)/C=C/c2ccc(Cl)c(Cl)c2)CC1 | 98% | 27% | 19% |
| Br.Cc1ccccc1OCCCON1C(=N)N=C(N)NC1(C)C | 95% | 97% | 66% |
| Cc1ccc(-c2ccc3c(c2)C=C(C(=O)NCC2CCN(CC4CCN(C(=O)/C=C/c5ccc(Cl)c(Cl)c5)CC4)CC2)CCC3)cc1 | 99% | 70% | 96% |
| Cc1cccc2nc(-c3cccc(-c4ccc(NC(=O)NCc5ccccc5)cc4)c3)[nH]c12 | 100% | 47% | 35% |
| Cc1cccc2nc(-c3cccc(-c4cccc(NC(=O)c5ccoc5)c4)c3)[nH]c12 | 99% | 71% | 19% |
| CC(O)C(=O)O.CCOc1ccc2nc3cc(N)ccc3c(N)c2c1 | 98% | 70% | 8% |
| CC(C)c1ccc(NC(=O)c2ccc(C(=O)NCC3CCN(CC4CCCCC4)CC3)cc2)cc1.O=C(O)C(F)(F)F | 92% | 18% | 26% |
| Cc1ccc(CN2CCCCC(NC(=O)c3cc4ccccc4s3)C2)cc1.O=C(O)C(F)(F)F (stereo not given) | 94% | 8% | 9% |
| N#Cc1cccc(NC(=O)NC2CCN(CCCCCNC(=O)/C=C/c3ccc(Cl)c(Cl)c3)CC2)c1 | 100% | 7% | 31% |
| N#Cc1ccc(-c2ccc(C(=O)NCCCCN3CCC(c4cc(Br)c5c(c4O)CCCC5)CC3)cc2)cc1 | 100% | 50% | 93% |
| O=C(c1ccc(-c2cccc(-c3nc4cc(F)ccc4[nH]3)c2)cc1)N1CCCCC1CN1CCC(O)C1 (stereo not given) | 91% | 0% | 11% |
| Cc1nc(-c2cccc(C(F)(F)F)c2)n2nc(Nc3ccc(OCCN4CCCC4)cc3)ncc12 | 99% | 29% | 30% |
| O=C(Nc1ccc(C(F)(F)F)cc1)c1ccc(S(=O)(=O)NC2CCN(CC3CCCCC3)CC2)cc1.O=C(O)C(F)(F)F | 100% | 20% | 30% |
| CN1CCN(Cc2ccc(-c3ccc4c(Nc5ccc(F)cc5Cl)ccnc4c3)o2)CC1 | 100% | 100% | 8% |

| Compound | Inhibition (Plasmodium falciparum [1]) | Inhibition (Plasmodium falciparum [2]) | Inhibition (HepG2) |
| --- | --- | --- | --- |
| CN1CCN(c2cc3c(cc2Cl)CCN3C(=O)Cc2ccc(NC(=O)Nc3cccc4ccccc34)cc2)CC1 | 92% | 18% | 12% |
| Br.CN1C(=O)C(=O)N(CCCCCONC(=N)N)C1=S | 100% | 1% | 21% |
| N#Cc1cccc(NC(=O)Nc2cccc(-c3cccc(-c4nc5cc(F)ccc5[nH]4)c3)c2)c1 | 100% | 66% | 60% |
| COc1ccc(-c2cccc(NC(=O)c3cccc(F)c3)c2)cc1CN1CCCN(C)CC1.O=C(O)C(F)(F)F | 100% | 78% | 42% |
| Cc1ccccc1C1CCN(C2CCC(NC(=O)/C=C/c3ccc4c(c3)OC(F)(F)O4)CC2)CC1 (stereo not given) | 100% | 39% | 75% |
| O=C(O)C(F)(F)F.Oc1ccc(CCNc2nc(NCCCOc3cccc(-c4ccccc4)c3)nc(N3CCNCC3)n2)cc1 | 89% | 14% | 40% |
| Cl.c1ccc(Oc2cccc(Nc3ccnc4ccccc34)c2)cc1 | 95% | 14% | 48% |
| CC(C)CCNc1nc(NCCCc2ccccc2)c2cc(O)ccc2n1 | 100% | 95% | 14% |
| NC(=O)C1CCN(Cc2cccc(-c3cccc(-c4nc5cc(F)ccc5[nH]4)c3)c2)CC1.O=C(O)C(F)(F)F | 100% | 7% | 15% |
| O=C(N[C@H]1CCN(CCc2ccc(O[C@H]3CCNC3)c(F)c2)C1)c1ccc(Cl)c(Cl)c1.O=C(O)C(F)(F)F | 95% | 23% | 39% |
| COc1ccc2c(c1)nc(CNC(=N)N)n2Cc1ccc(Cl)cc1.Cl | 100% | 99% | 12% |
| Cc1ccc(OC2CCN(CCCCC3(C)C(=O)Nc4ccccc43)CC2)cc1.Cl (stereo not given) | 100% | 2% | 63% |
| Cc1cc(N2CCCC2)nc(Nc2ccc(NC(=O)C3CCCC3)cc2)n1 | 100% | 81% | 27% |
| CCN(CC)c1ccc(C=CC(=O)NCCN2CCC(N(C)C3CCCCC3C)CC2)cc1 (stereo not given) | 88% | 18% | 29% |
| O=c1cc(-c2ccc3ccccc3c2)[nH]c2ccccc12 | 81% | 44% | 25% |
| O=c1c2ccc(F)cc2sn1-c1ccc(Cl)cc1 | 98% | 11% | 8% |
| Br.Cc1ccnc(Nc2nc(-c3ccccn3)cs2)c1 | 100% | 87% | 45% |
| Cc1ccc(N2CCN(CCCCNC(=O)c3ccc(NC(=O)c4ccc(Cl)cc4)cc3)CC2)c(C)c1 | 95% | 20% | 30% |
| Cc1cc(=NN=Cc2ccc(F)cc2)c2cc(F)ccc2[nH]1 | 100% | 61% | 6% |
| CN(c1ncc(-c2cccc(CNCc3ccccc3O)c2)cn1)C1CCCCC1 | 95% | 71% | 12% |
